Inconclusive results are not listed. Activity calls are given as the source filed them. The call rests on the fitted dose curve; in most records, active means well fitted cell-killing curve with a large enough effect (not every such curve was filed as active); inconclusive means small, poorly fitted or top-dose-only effect, or another doubt; inactive means no such curve, though single readings can be large or run the other way.

A short description of the assay: qHTS Assay for Agonists of the Relaxin Receptor RXFP1: Cytotoxicity SAR. The note with it: HEK293-RXFP1 viability, ATPLite luminescence, 72 h; series mostly up to 78.1 µM. From the text:
The relaxin hormone is involved in the variety of biological functions in normal tissues and diseases. The role of relaxin is well-established in female reproduction and parturition, mammary gland and endometrial development, maintenance of myometrial quiescence during pregnancy. Relaxin signaling through its G protein-coupled receptor (GPCR) RXFP1 results in ECM remodeling through regulation of collagen deposition, cell invasiveness, proliferation and overall tissue homeostasis. […] Recombinant human relaxin (rhRlx) is currently being tested in clinical trials as a protective agent in congestive heart failure, in treating severe preeclampsia, and as an anti-fibrotic agent in systemic sclerosis. In the primary screen, upon relaxin binding RXFP1 activation leads to the activation of adenylate cyclase (AC) via Gs. cAMP will activate PKA, which phosphorylates many signaling proteins. Thus, detection of cAMP increase is an easy and reliable indication of relaxin receptor activation. To screen for agonists of the relaxin receptor, a HEK293T cell line stably transfected with RXFP1 was used. RXFP1 activation was assayed by changes in cAMP levels as detected with a time-resolved fluorescence energy transfer (TR-FRET) cAMP detection kit. We conducted this followup assay to measure the effect of the lead candidates on cell health by measuring ATP levels (ATPLite). NIH Chemical Genomics Center [NCGC] NIH Molecular Libraries Probe Production Centers Network [MLPCN] MLPCN Grant: R03 MH085705-01A1 Assay Submitter (PI): Alexander Agoulnik
In this assay, the luciferase enzyme catalyzes the conversion of the added substrate D-luciferin to oxyluciferin and light with ATP. Thus, the emitted light is proportional to the ATP concentration. To evaluate the cytotoxic properties of the compounds, HEK293-RXFP1 cells were incubated with compounds for 72 h in growth media (DMEM 10% FBS, 1x Pen/Strep, 0.5 mg/mL G418) in 384-well format. After compound incubation, the levels of ATP in each well were measured with the addition of the ATPLite assay reagent.
On to `O=C(Nc1cccc(C(F)(F)F)c1)c1ccccc1NC(=O)C1CCCCC1`, for which the Potency was 18.8 µM (active).

For `CCOc1ccccc1C(=O)Nc1cnccc1C(=O)Nc1cccc(S(=O)(=O)C(F)(F)F)c1`, the Potency was 23.6 µM (active). As to `CCCCOc1ccccc1C(=O)Nc1ccccc1C(=O)Nc1cccc(S(=O)(=O)C(F)(F)F)c1`, the Potency entry is “inactive”.

As for `COCCOc1ccccc1C(=O)Nc1ccccc1C(=O)Nc1cccc(C(F)(F)F)c1`, the Potency entry is “inactive”. The entry for `CC(C)Oc1ccccc1C(=O)Nc1ccccc1C(=O)Nc1cccc(C(F)(F)F)c1` is “inactive”; for `CCOc1ccccc1C(=O)Nc1ccccc1CNc1cccc(S(=O)(=O)C(F)(F)F)c1` it is “inactive”.

As to `O=C(Nc1cccc(-c2ccccc2C(F)(F)F)c1)c1ccccc1NC(=O)C1CCCCC1`, the Potency entry is “inactive”. For `O=C(Nc1cccc(SC(F)(F)F)c1)c1ccccc1NC(=O)C1CCCCC1`, the Potency result was “inactive”.

As to `O=C(Nc1cccc(-c2cccc(C(F)(F)F)c2)c1)c1ccccc1NC(=O)C1CCCCC1`, the Potency is 23.6 µM (active). In the case of `O=C(Nc1cccc(C(F)(F)F)c1)c1ccccc1NC(=O)C1CCCCCC1`, the Potency was 5.93 µM (active). The entry for `O=C(Nc1cccc(Br)c1)c1ccccc1NC(=O)C1CCCCC1` is “inactive”; for `COc1ccccc1C(=O)Nc1cccc(C(=O)Nc2cccc(C(F)(F)F)c2)c1` it is 18.8 µM (active). To `COc1ccc(C(=O)Nc2ccccc2C(=O)Nc2cccc(C(F)(F)F)c2)cc1` belongs “inactive”.

In the case of `COCCNc1ccccc1C(=O)Nc1cccc(C(F)(F)F)c1`, the Potency is 29.7 µM (active).

Turning to `Cc1cccc(NC(=O)c2ccccc2NC(=O)C2CCCCC2)c1`, the Potency was 23.6 µM (active). The entry for `CCOc1ccccc1C(=O)NCCC(=O)Nc1cccc(S(=O)(=O)C(F)(F)F)c1` is “inactive”; for `COc1ccccc1-c1ccccc1C(=O)Nc1cccc(C(F)(F)F)c1` it is 23.6 µM (active); for `CCOc1ccccc1C(=O)Nc1sccc1C(=O)Nc1cccc(S(=O)(=O)C(F)(F)F)c1` it is 7.47 µM (active). Consider `O=C(Nc1ccccc1C(=O)Nc1cccc(C(F)(F)F)c1)c1cccnc1`, for which the Potency entry is “inactive”. The entry for `O=C(Nc1cccc(C(F)(F)F)c1)c1ccccc1NC(=O)C1CC1` is “inactive”; for `CC(C)Oc1ccccc1C(=O)Nc1ccccc1C(=O)Nc1cccc(S(=O)(=O)C(F)(F)F)c1` it is 9.4 µM (active). The figure for `CCOc1ccccc1S(=O)(=O)Nc1ccccc1C(=O)Nc1cccc(S(=O)(=O)C(F)(F)F)c1` is 5.93 µM (active); for `Cc1ccccc1C(=O)Nc1ccccc1C(=O)Nc1cccc(C(F)(F)F)c1` it is “inactive”. The figure for `CCCOc1ccccc1C(=O)Nc1ccccc1C(=O)Nc1cccc(S(=O)(=O)C(F)(F)F)c1` is 9.4 µM (active); for `O=C(Nc1cccc(Cl)c1)c1ccccc1NC(=O)C1CCCCC1` it is 29.7 µM (active). In the case of `O=C(Nc1ccc(C(F)(F)F)cc1)c1ccccc1NC(=O)C1CCCCC1`, the Potency was 11.8 µM (active). As for `O=C(NCc1ccco1)c1ccccc1NC(=O)c1ccccc1NC(=O)C1CCCCC1`, the Potency result is “inactive”. To `CCOc1ccccc1C(=O)Nc1ncccc1C(=O)Nc1cccc(S(=O)(=O)C(F)(F)F)c1` belongs 18.8 µM (active).

As for `O=C(Nc1cccc(C(F)(F)F)c1)c1ccccc1NC(=O)c1ccccc1OC(F)(F)F`, the Potency result was “inactive”. The entry for `CCOc1ccccc1-c1nc2c(C(=O)Nc3cccc(S(=O)(=O)C(F)(F)F)c3)cccc2[nH]1` is “inactive”. The figure for `COc1ccccc1CNc1ccccc1C(=O)Nc1cccc(C(F)(F)F)c1` is 23.6 µM (active); for `COc1ccccc1Nc1ccccc1C(=O)Nc1cccc(C(F)(F)F)c1` it is 23.6 µM (active); for `CCOc1ccccc1C(=O)Nc1ccccc1C(=O)Nc1cccc(C(F)(F)F)c1` it is “inactive”. To `CCC(CC)C(=O)Nc1ccccc1C(=O)Nc1cccc(C(F)(F)F)c1` belongs 9.4 µM (active). In the case of `O=C(Nc1cccc(C(F)(F)F)c1)c1ccccc1NC(=O)C1CCCC1`, the Potency result was “inactive”. The figure for `CCOc1ccccc1C(=O)Nc1ccncc1C(=O)Nc1cccc(S(=O)(=O)C(F)(F)F)c1` is 2.36 µM (active); for `O=C(Nc1cccc(-c2ccccc2)c1)c1ccccc1NC(=O)C1CCCCC1` it is 14.9 µM (active). To `COc1ccccc1C(=O)Nc1ccccc1C(=O)N(C)c1cccc(C(F)(F)F)c1` belongs 29.7 µM (active). The entry for `COc1ccccc1C(=O)Nc1ccccc1C(=O)Nc1cccc(C(F)(F)F)c1` is “inactive”; for `COc1ccccc1C(=O)N(C)c1ccccc1C(=O)N(C)c1cccc(C(F)(F)F)c1` it is 59.3 µM (active).

For the origin of these results see PubChem BioAssay AID602288 (National Center for Advancing Translational Sciences (NCATS), 2012).
